Broadly, the inhibition is the relative decrease from the control value, in per cent.

In this test the target is Neuropilin-1 (Homo sapiens) (UniProt O14786). Kind of test: NRP-1 b1b2 CendR peptide binding inhibitors, dose response, biochemical, FP and AlphaScreen panel (AID 651650). The conditions noted are these: NRP-1 b1b2 / RPARPAR peptide binding, FP or AlphaScreen; run 1, at 100 µM (top of the series). In general terms: Alpha assays give light when donor and acceptor beads are brought close together.
Sequence of Neuropilin-1 (Homo sapiens) (O14786 whole entry, looked up): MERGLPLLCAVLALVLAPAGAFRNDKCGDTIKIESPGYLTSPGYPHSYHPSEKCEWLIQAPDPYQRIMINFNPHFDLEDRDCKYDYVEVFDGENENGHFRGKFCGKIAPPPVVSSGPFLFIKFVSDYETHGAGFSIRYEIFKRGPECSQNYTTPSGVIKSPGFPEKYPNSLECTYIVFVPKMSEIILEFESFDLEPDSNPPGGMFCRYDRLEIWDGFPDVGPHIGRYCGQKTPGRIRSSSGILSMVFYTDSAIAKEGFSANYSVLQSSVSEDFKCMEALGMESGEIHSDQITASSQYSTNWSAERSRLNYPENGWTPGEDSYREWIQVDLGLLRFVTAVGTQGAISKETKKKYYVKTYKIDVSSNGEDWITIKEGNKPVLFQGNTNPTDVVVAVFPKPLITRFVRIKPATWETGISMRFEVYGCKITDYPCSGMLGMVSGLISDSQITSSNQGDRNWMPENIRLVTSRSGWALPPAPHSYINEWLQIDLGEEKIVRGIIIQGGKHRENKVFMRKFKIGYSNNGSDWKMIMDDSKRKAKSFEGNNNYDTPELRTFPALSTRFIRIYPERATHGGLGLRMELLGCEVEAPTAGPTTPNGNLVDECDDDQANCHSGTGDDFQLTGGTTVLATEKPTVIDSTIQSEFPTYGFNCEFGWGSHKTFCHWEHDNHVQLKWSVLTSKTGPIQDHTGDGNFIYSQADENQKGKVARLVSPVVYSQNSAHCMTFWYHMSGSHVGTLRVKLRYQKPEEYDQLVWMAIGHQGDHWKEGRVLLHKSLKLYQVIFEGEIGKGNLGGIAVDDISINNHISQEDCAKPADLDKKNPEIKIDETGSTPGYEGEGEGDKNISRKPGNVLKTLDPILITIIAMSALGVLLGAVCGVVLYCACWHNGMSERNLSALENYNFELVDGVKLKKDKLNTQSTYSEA
With `C=C(C)C1CC=C(C)/C(=N\NC(=O)CNc2ccccc2OC)C1` (stereo not drawn), the inhibition is -8.81%. In the case of `CSCCC(NC(=O)c1ccc(Cl)cc1Cl)C(=O)NCC(c1cccs1)N(C)C` (stereo not drawn) it was 31.9%; in that of `CC(C)(C)OC(=O)N1CCC(NC(=O)c2nc[nH]c2C(=O)N2CCc3ccccc3C2)CC1`, 25.2%.

As to `CC(=O)Oc1cc2c(c3ccccc13)CCC2=O`, the inhibition stood at 23.4%. For `CC(C)Cc1ccc(C(C)C(=O)Nc2ccc(O)cc2)cc1` (stereo not drawn), the inhibition was found to be 34.6%. In the case of `CC(=O)N1CCSc2ccc(S(=O)(=O)Nc3ccc(C)cc3)cc21`, the inhibition turned out to be 47.7%. For `Nc1ccc(C(=O)Nc2ccc(Nc3ccncc3)cc2)c([N+](=O)[O-])c1`, the inhibition worked out at 102%. Under `C=C1CCN(C(C(=O)OC)C(C)C)S(=O)(=O)c2ccc(F)cc21` (stereo not drawn) stands 68%; under `O=C(Nc1cccc(C(F)(F)F)c1)C1Cc2c(-c3cccc(F)c3)ccnc2O1` (stereo not drawn), 18.4%; under `Cc1cnc(C(=O)OCC(=O)Nc2sc3c(c2C#N)CCC3)cn1`, 44.2%. Regarding `CCCc1c(O)c2ccccc2[nH]c1=O`, the inhibition is 5.68%. Under `CCc1ccc(NS(=O)(=O)c2c(C(=O)N3CCCCCC3)c(C)n(C)c2C)cc1` stands 31.1%; under `O=C1N[C@H](Cc2c[nH]c3ccccc23)COC(=O)[C@H](Cc2ccc(F)cc2)C/C=C\C[C@H]1CC(=O)N(CCO)Cc1ccccc1`, 41.5%; under `CCn1c(SCC(=O)c2ccccc2)nnc1-c1cccs1`, 45.2%.

As to `CN(Cc1cnn(C)c1)C(=O)c1cc2ccccc2oc1=O`, the inhibition came out at 29.1%.

In the case of `C=CCN(CC=C)C(=O)C1CC(=O)N(c2ccc(Br)cc2)C1` (stereo not drawn), the inhibition is -4.22%.

Regarding `O=c1c2cn[nH]c2nc(SCc2ccccc2F)n1-c1ccc(Br)cc1`, the inhibition worked out at 53.3%. `COc1cccc(N2[C@@H](CC(C)=O)c3ccc(/C=C/C(C)=O)cc3S2(=O)=O)c1`: the inhibition amounted to 10.9%.

On to `Cc1ccc(Nc2c(-c3ccccc3O)nc3ncccn23)cc1`, for which the inhibition was determined as 19.2%.

Consider `O=C(NCCN1CCOCC1)c1cc(-c2ccc(F)cc2)on1`, for which the inhibition turned out to be 17.9%. For the molecule `CSc1cccc(CN2CCN(Cc3ccccc3)C(CCO)C2)c1` (stereo not drawn), the inhibition was found to be 48.8%.

As for `O=C(NCc1ccccc1)C(c1cccnc1)N(C(=O)c1ccccn1)c1ccccc1F` (stereo not drawn), the inhibition was 43.9%. For the molecule `CC1(C)S[C@@H]2[C@H](NC(=O)COc3ccccc3)C(=O)N2C1C(=O)OCc1ccccc1` (stereo partly drawn), the inhibition worked out at 53.2%. For the molecule `CCOC(=O)c1ccc(N2CCN(C(=O)c3ccccc3)CC2)c(NC(=O)c2ccco2)c1`, the inhibition was 40.4%. Take `COc1ccc(Cn2c(C3CC3)nc3ccc(NC(=O)c4cccnc4)cc3c2=O)cc1`: the inhibition stood at 88.1%. In the case of `O=C(CCCNC(=O)/C(=C\c1ccc(F)cc1)NC(=O)c1ccccc1)OCc1ccccc1`, the inhibition is -33%.

For the molecule `COC(=O)n1c(=O)oc2ccccc21`, the inhibition was found to be 50%. For `Cc1cc(NC(=O)CCC(=O)NNC(=O)c2ccc(C(C)(C)C)cc2)no1`, the inhibition came to 102%. In the case of `O=C(Nc1cccc2c1CCCC2)c1cc(C2CCCCN2C(=O)CCCc2ccccc2)on1` (stereo not drawn) it was -15%; in that of `CC(C)Oc1ccc(F)cc1-c1cc(C(=O)NCc2ccc(F)cc2)[nH]n1`, 16%.

Take `CC#CCN(Cc1ccco1)C(=O)C1CCC(=O)N(Cc2ccccc2F)C1` (stereo not drawn): the inhibition is 24.4%. For `C=CCNC(=O)c1onc(CSc2ccc(F)c(F)c2)c1C(=O)NCC=C`, the inhibition was 38.7%. As for `c1ccc2c(c1)CCCN2Cc1nnnn1CC1CCCO1` (stereo not drawn), the inhibition stood at 48.9%. Take `CCCNC(=S)Nc1cccc(C(F)(F)F)c1`: the inhibition is -8.06%.

Consider `O=C(CSc1nnc(Cc2ccccc2)n1Cc1ccccc1)NCc1ccco1`, for which the inhibition is 8.68%.

In the case of `CCOC(=O)N1CCN(C(=O)c2cc(COc3ccc(OC)cc3Cl)on2)CC1`, the inhibition is 37.8%. With `C#CCOc1nc(C)cc(C)c1S(=O)(=O)c1ccccc1C`, the inhibition was found to be 25.9%. `COc1ccc(C2CC(C(F)(F)F)n3nc(C(=O)O)c(Cl)c3N2)cc1OC` (stereo not drawn): the inhibition was determined as 46.4%.

The values are drawn from PubChem BioAssay AID651650 (Sanford-Burnham Center for Chemical Genomics, 2012).
